In PubChem BioAssay (NCI):
This is part of a sample that, as a whole, favours compounds with a hit. Of some 79,000 tested, about 15% had one in any assay. A number with no mark means an inactive call. The source made the active and inactive calls. No stated cut-off is given here; in the data, active means growth inhibition above about 70%; inactive means the rest.

Legend:
[1] = NCI Yeast Anticancer Drug Screen. Data for the rad50 strain (AID 155);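 further: 0% = growth of vehicle-only cultures of the same strain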; conditions: S. cerevisiae rad50 strain growth inhibition; at 50.0 µM; stronger effect = higher value
In short: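 Relative growth inhibition (compound vs vehicle) was measured in yeast with a defined repair-gene alteration.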

[2] = NCI Yeast Anticancer Drug Screen. Data for the mec2-1 strain (AID 157); conditions: S. cerevisiae mec2-1 strain, at 50.0 µM, stronger effect = higher value
In short: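 Test agents were screened against the mec2-1 yeast strain, with defined DNA repair or cell cycle alteration. Growth was scored as inhibition against vehicle-only controls.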

[3] = NCI Yeast Anticancer Drug Screen. Data for the sgs1 mgt1 strain (AID 161);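 further: 0% = growth of cultures given vehicle only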; conditions: S. cerevisiae sgs1 mgt1 strain, at 50.0 µM, stronger effect = higher value
In short: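 Read-out: growth inhibition vs vehicle controls. Cells: mutant yeast strain deficient in DNA damage repair.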

[4] = NCI Yeast Anticancer Drug Screen. Data for the cln2 rad14 strain (AID 165);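 further: 0% = growth equal to vehicle treated cultures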; conditions: S. cerevisiae cln2 rad14 strain, at 50.0 µM, stronger effect = higher value
In short: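 Growth of compound-exposed yeast (cln2 rad14 genotype) measured and expressed as inhibition relative to vehicle.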

[5] = NCI Yeast Anticancer Drug Screen. Data for the bub3 strain (AID 167); conditions: S. cerevisiae bub3 mutant strain, at 50.0 µM, stronger effect = higher value
In short: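 Screening used yeast with an engineered genetic alteration affecting cell cycle control. Compound-exposed cultures were compared with vehicle cultures, and reduced growth was taken as inhibition.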

[6] = NCI Yeast Anticancer Drug Screen. Data for the mlh1 rad18 strain (AID 175); conditions: S. cerevisiae mlh1 rad18 strain growth inhibition; at 50.0 µM; stronger effect = higher value
In short: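 In this whole-cell yeast screen, a strain with altered DNA damage repair is challenged with compound, and its growth is measured against matched vehicle-treated controls.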

Structure (SMILES)	growth inhibition [1]	growth inhibition [2]	growth inhibition [3]	growth inhibition [4]	growth inhibition [5]	growth inhibition [6]
CCCn1c(C)nc2cc(C)cc(N)c21	19.2%	20.4%	11%	-17.4%	-1.15%	1.7%
O=C(O)CSc1ccccc1	39.5%	18.4%	17.8%	13.3%	20.6%	0.15%
CC(=O)Nc1ccc(/C=C2\SC(=S)N(C=C(C#N)C#N)C2=O)cc1	3.95%	12.2%	-10.4%	38.5%	15.2%	-2.35%
[Cl-].[Dy+3].[O-]/N=C(\c1ccccc1)c1ccccn1.[O-]/N=C(\c1ccccc1)c1ccccn1.[O-]/N=C(\c1ccccc1)c1ccccn1	27.4%	13.3%	20.2%	12.2%	19.4%	25.1%
COc1ccc2ccc3c(CCN(C)C#N)cc4c(c3c2c1OC(C)=O)OCO4	11.7%	-2.15%	-8.9%	6.6%	-0.95%	0.15%
CC1=CC(=O)[C@@H]2C[C@H]1C2(C)C	15.3%	12.8%	-33.9%	-2.9%	-2.1%	22.2%
CCC(CC)c1nc2c([nH]1)c(=O)n(C)c(=O)n2C	-34%	8.1%	5.3%	-32.5%	-7.2%	-10.3%
Cc1cc(N(CCCCl)CCCCl)ccc1C=Nc1cc(Br)c(O)c(Br)c1	81% (active)	52.4%	93.5% (active)	52.5%	76.3% (active)	84.9% (active)
C=C(C)C1CCC2(C)CC3C(=C)CC(O)C(O)C3(C)CCC12 (stereo unspecified)	48.2%	88.8% (active)	90.8% (active)	90% (active)	90.2% (active)	89.5% (active)
COc1cc(CC(=O)c2ccc3c(c2)OCO3)cc(OC)c1OC	-9.95%	-5.15%	-8.95%	-15.5%	4.75%	-25.3%
OCC1CC(c2ccccc2)=NO1 (stereo unspecified)	-19.9%	-11.1%	-11.2%	-20.2%	-3.9%	-17.6%
ClC1(Cl)CC1c1ccccc1 (stereo unspecified)	0.1%	11.9%	6.8%	-9.7%	1.45%	14.7%
CC(C)(O)C1COC2=C1C(=O)c1ccccc1C2=O (stereo unspecified)	11.8%	-10.2%	24.6%	12.6%	7.2%	-35.9%
COc1ccc(/C=C2/SC(=Nc3ccccc3)N(NC(=O)Cc3ccccc3)C2=O)c(OC)c1	-17.9%	-19.3%	7.45%	-12.8%	-1.85%	1.9%
O=C1C=C(O)C(=C/C=C/C=C/c2c(O)cc(O)cc2O)C(O)=C1	-12.4%	-13.6%	-2.65%	10.2%	6.65%	-5.7%
CC(C)(O)/C(=N/O)c1ccc(-c2ccccc2)cc1	-4.05%	-18.3%	0.35%	-16.1%	9.35%	10.8%
CNC(=S)SC1=NS(=O)(=O)c2ccccc2N1	-9.1%	-5.05%	-2.75%	12.4%	-9.75%	23.4%
S=C(Nc1ccc2ccccc2c1)Nc1ccc2ccccc2c1	22%	10.9%	14.4%	-30.6%	5.4%	-2%
C/C(=N/Nc1ccc([N+](=O)[O-])cc1[N+](=O)[O-])c1ccc(Sc2ccc(/C(C)=N/Nc3ccc([N+](=O)[O-])cc3[N+](=O)[O-])cc2)cc1	-13.2%	-21.1%	-10.3%	-19.4%	-14.9%	-23.4%
CCC(c1ccc(Cl)cc1)N(CC)c1ccccn1 (stereo unspecified)	7%	-0.4%	16.6%	-52.4%	3.5%	-30.2%
CCc1nnc(CC)n1NCCCC(=O)O	26.3%	24.2%	20.8%	18.2%	24.9%	15.7%

Structure (SMILES)	growth inhibition [1]	growth inhibition [2]	growth inhibition [3]	growth inhibition [4]	growth inhibition [5]	growth inhibition [6]
CCO/C(C)=N/n1c(C)nc2[nH]ncc2c1=O	1.55%	-10.8%	5.55%	-6.45%	11.7%	17.9%
CC(=O)OCC1OC(n2c(C)c(N=Nc3ccc(C)cc3)c(C)c(C#N)c2=S)C(OC(C)=O)C(OC(C)=O)C1OC(C)=O (stereo unspecified)	-8.05%	-14.4%	11.9%	2.65%	-10.8%	-2.75%
O=C1Cc2c(c3ccccc3c3ccccc23)C1	20.9%	7.5%	-4.1%	-41%	4%	20.9%
CC(=O)NC(Cc1ccc(OC(C)=O)c(OC(C)=O)c1)C(C)=O (stereo unspecified)	-10.4%	9.7%	-0.7%	-8.3%	-10.6%	6%
C1=Nc2ccccc2Cn2nncc21	19.7%	21%	43.1%	18.4%	17.1%	41.5%
OCc1c(CO)c(Br)c2ccccc2c1Br	11.8%	3.75%	35%	-6.45%	4.9%	-6.2%
CC(C)CCOc1ccc(C(N)=S)c2ccccc12	80% (active)	96.8% (active)	96.4% (active)	68.5%	84% (active)	95.2% (active)
CCOC(=O)CCCCCC#N	1.35%	-18.4%	-6.1%	-1.75%	-9.5%	-0.15%
Cc1c(N=Nc2cccc(Cl)c2Cl)c(-c2ccccc2)nn1C(=S)S	53.8%	42.6%	55.9%	35.6%	24.6%	28.2%
CN(C)c1ccc(/C=C/c2nc3ccc([N+](=O)[O-])cc3[nH]2)cc1	-2.4%	3.6%	9.65%	14.2%	0.6%	0.1%
CCCOC(=O)c1ccccc1C(=O)OC1CCCCC1	8%	-2.05%	9.2%	-18%	-2.4%	-8.65%
Brc1c(NC2=NCCN2)ccc2nccnc12	6.2%	5.1%	-24%	-6.45%	-22.1%	-56.9%
Cc1ccc(NC(=O)C(=O)Cc2cccc[n+]2[O-])cc1C	25.4%	13.1%	-4.1%	12.2%	9.05%	-6.1%
Cc1ccccc1C1OC(=O)c2ccc3ccccc3c21 (stereo unspecified)	10.6%	1.8%	14.4%	7.95%	1.45%	6.55%
O=C(N/N=C/c1ccc(Cl)cc1Cl)c1cccc2ccccc12	8.2%	-6.3%	-15%	-5.6%	11.6%	3.1%
CC1OC(OC2C(OC(=O)[C@@H]3CC(C)(C)C[C@@H]4C5=CC[C@@H]6[C@@]7(C)C[C@H](O)[C@H](OC8OC(CO)C(O)C(O)C8O)[C@@](C)(CO)C7[C@H](O)C[C@@]6(C)[C@]5(C)C[C@@H](O)[C@H]43)OCC(O)C2O)C(O)C(O)C1O (stereo partly specified)	-23.9%	-21.6%	-9.35%	13.2%	1%	-49.7%
Cc1cccc(N/N=C2\CCSc3ccccc32)c1	17.9%	8.45%	3.35%	5.95%	3.75%	4%
COc1ccc(C2CC(=O)N(CC(=O)O)C(=O)C2)cc1	13.9%	14.8%	8.3%	-17%	-9.4%	7.55%
COc1cc(/C=C2\Cc3ccccc3C2=O)cc(OC)c1OC	-13%	-14.8%	-15.8%	18.3%	-14.1%	-13.1%
CCCC1(C)OCC(CCl)O1 (stereo unspecified)	-41.6%	-28.4%	-14.6%	-13.2%	-18.3%	0.15%
